Measurements reported in ChEMBL document CHEMBL4513141, “CO-ADD screening of NIH (USA) - Clinical Collection” (2021).
Potency and affinity values are given separately.

These molecules were tested on Staphylococcus aureus. Details: Concentration 20 uM; ASSAY_TEST Inhibition of Bacterial Growth; detection method Absorption (OD600); MEDIA CAMHB; plate type 384well; NBS; CORNING #3640; time 18 hr.

Row | SMILES | Inhibition
1 | Cc1onc(-c2ccccc2)c1-c1ccc(S(N)(=O)=O)cc1 [VALDECOXIB] | 10.74%
2 | CC(N/C(=N\C#N)Nc1ccncc1)C(C)(C)C.O (stereo not drawn) | -1.94%
3 | Nc1nc(O)c2ncn(CCC(CO)CO)c2n1 [PENCICLOVIR] | 6.12%
4 | C#C[C@]1(O)CC[C@H]2[C@@H]3CCc4cc(OC)ccc4[C@H]3CC[C@@]21C [MESTRANOL] | 8.43%
5 | COc1ccc(/C=C/C(=O)Nc2ccccc2C(=O)O)cc1OC | 8.38%
6 | CCOC(=O)C1=C(C)NC(C)=C(C(=O)OC)C1c1cccc(Cl)c1Cl (stereo not drawn) [FELODIPINE] | 13.21%
7 | Cc1cccc(CN2CCN(C(c3ccccc3)c3ccc(Cl)cc3)CC2)c1.Cl.Cl (stereo not drawn) | 9.26%
8 | COc1cc(C)nc(-n2nc(C)cc2OC)n1 [EPIRIZOLE] | 7.75%
9 | C[C@]12CC[C@@H]3c4ccc(OS(=O)(=O)[O-])cc4CC[C@H]3[C@@H]1CCC2=O.[Na+] [ESTRONE SODIUM SULFATE] | 8.52%
10 | Cl.c1ccc2c(c1)CCCC2C1=NCCN1 (stereo not drawn) [TETRAHYDROZOLINE HYDROCHLORIDE] | 17.23%
11 | CCCCC1=NC2(CCCC2)C(=O)N1Cc1ccc(-c2ccccc2-c2nnn[nH]2)cc1 [IRBESARTAN] | 6.34%
12 | CCN1CCC[C@H]1CNC(=O)c1cc(S(N)(=O)=O)ccc1OC [LEVOSULPIRIDE] | 7.78%
13 | C[C@@H]1C[C@H]2[C@@H]3C[C@H](F)C4=CC(=O)C(Cl)=C[C@]4(C)[C@@]3(F)[C@@H](O)C[C@]2(C)[C@@]1(O)C(=O)CO [HALOMETASONE] | 3%
14 | CCN(CC)CC1CCCCN1CC(=O)N1c2ccccc2C(=O)Nc2cccnc21 (stereo not drawn) [OTENZEPAD] | 7.92%
15 | Cc1ncc([N+](=O)[O-])n1CCO [METRONIDAZOLE] | 17.23%
16 | CN(C)CCC[C@@]1(c2ccc(F)cc2)OCc2cc(C#N)ccc21.O=C(O)C(=O)O [ESCITALOPRAM OXALATE] | 8.47%
17 | CC(C)[N+](C)(CCOC(=O)C1c2ccccc2Oc2ccccc21)C(C)C.[Br-] [PROPANTHELINE BROMIDE] | 16.95%

Row | SMILES | Inhibition
18 | COc1ccccc1OCCNCC(O)COc1cccc2[nH]c3ccccc3c12 (stereo not drawn) [CARVEDILOL] | 10.39%
19 | Nc1c2c(nc3c1CCC3)CCCC2 [IPIDACRINE] | 16.52%
20 | Nc1nc(N)nc(-c2cc(Cl)ccc2Cl)n1.O=C(O)/C=C\C(=O)O [IRSOGLADINE MALEATE] | 8.27%
21 | CC(C[N+](C)(C)C)OC(N)=O.[Cl-] (stereo not drawn) [BETHANECHOL CHLORIDE] | 5.38%
22 | CCOC(=O)[C@H](CCc1ccccc1)N[C@H]1CCc2ccccc2N(CC(=O)O)C1=O.Cl [BENAZEPRIL HYDROCHLORIDE] | 9.63%
23 | Nc1ccn([C@@H]2O[C@H](CO)[C@@H](O)[C@@H]2O)c(=O)n1 [CYTARABINE] | 17.83%
24 | CNCCC=C1c2ccccc2CCc2ccccc21.Cl [NORTRIPTYLINE HYDROCHLORIDE] | 3.19%
25 | Cc1ccc(Cl)c(Nc2ccccc2C(=O)[O-])c1Cl.O.[Na+] [MECLOFENAMATE SODIUM] | 27.36%
26 | COc1ccccc1N1CCN(CCCNc2cc(=O)n(C)c(=O)n2C)CC1.Cl [URAPIDIL HYDROCHLORIDE] | 12.2%
27 | CC(C(O)c1ccc(O)cc1)N1CCC(Cc2ccccc2)CC1.O.O=C(O)C(O)C(O)C(=O)O (stereo not drawn) | 9.87%
28 | Nc1ccc2cn[nH]c2c1 | -30.24%
29 | COc1ccc(-c2cc(=O)c3c(OC)c(OC)c(OC)c(OC)c3o2)cc1OC [NOBILETIN] | 13.24%
30 | CCN(CC)CCNC(=O)c1cc(Cl)c(N)cc1OC.Cl | 7.88%
31 | O=c1c(O[C@@H]2O[C@H](CO)[C@@H](O)[C@H](O)[C@H]2O)c(-c2ccc(O)c(O)c2)oc2cc(O)cc(O)c12 [ISOQUERCETIN] | 18.79%
32 | CCC[C@@H]1C[C@@H](C(=O)N[C@@H]([C@H]2O[C@H](SC)[C@H](O)[C@@H](O)[C@H]2O)[C@@H](C)O)N(C)C1.Cl.O [LINCOMYCIN HYDROCHLORIDE] | 20.41%
33 | Cc1ccsc1C(=CCCN1CCC[C@@H](C(=O)O)C1)c1sccc1C.Cl [TIAGABINE HYDROCHLORIDE] | 12.29%
